According to the supplement of paper PMC4954754:
± gives the uncertainty stated by the source.

system: HEK293T-Rex ERSE-FLuc; experiment: ERSE-FLuc reporter activation, triplicate confirmation, relative to 500 nM thapsigargin (% of thapsigargin); higher = stronger ATF6/ERSE reporter activation; conditions: 6.8 µM; 18 h; screen: confirmation
Description: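 HEK293T-Rex cells stably expressing the ERSE-firefly luciferase (BiP promoter, ATF6-preferring) or XBP1-splicing Renilla luciferase (IRE1/XBP1s) reporter, 1536-well plates, compound at 6.8 µM for 18 hr at 37 °C; luminescence read […] and expressed as % activation = 100*(compound - median DMSO)/(median 500 nM thapsigargin - median DMSO). Primary screen was single-pass; confirmation screen in triplicate (mean ± SD).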

Compound	ERSE-FLuc reporter activation
O=c1[nH]c(/C=C2\C=Nc3ccccc32)c(O)n1-c1cccc(Cl)c1	58.7 ± 9.3
O=C(N/N=C/c1cccc(O)c1O)c1ccccn1	37.9 ± 9.1
O=C(COC(=O)c1cc(O)c(O)c(O)c1)Nc1ccc(Br)cc1F	57.9 ± 11
CCOc1cc(C2C(C(=O)OC3CCCCC3)=C(C)NC3=C2C(=O)CC(c2ccc(OC)cc2)C3)cc(Br)c1O (stereo not given)	27.2 ± 9.1
Oc1cccc(Nc2nc(-c3ccc(O)c(O)c3)cs2)c1	26.1 ± 6.7
N#Cc1c(NC(=O)c2ccc(Br)cc2)sc2c1CCCC2	27.3 ± 5.2
O=[N+]([O-])c1ccc(/C=C/c2ccc(O)cc2)cc1	28.8 ± 3.3
COc1ccc(-c2csc(-c3ccc(O)cc3)n2)cc1	29.4 ± 5
Cc1ccc(C)c(/C=N/Nc2nncc3ccccc23)c1	29.7 ± 1.9
Oc1ccccc1/C=N\Nc1nc2ccccc2o1	26.6 ± 4.4
Cc1ccc(O)c(-c2cc(-c3cccs3)[nH]n2)c1	44.2 ± 7.9
COc1ccc(NC(=O)/C(Cl)=C\c2ccccc2)cc1	28.6 ± 2.2
Cc1cccc2c1[nH]c1nc(N/N=C\c3c[nH]c4ccccc34)nnc12	60.4 ± 14
Cc1ccc(O)c(NC(=O)CSc2ccccc2)c1	51.1 ± 12
CN(C)c1ccc(/C=N/NC(=O)c2cccc(Br)c2)cc1	26.5 ± 2.7
COc1cn(-c2ccc(F)cc2)nc1C(=O)Nc1ccccc1SC	62.7 ± 4.5
CC(Oc1ccc(Cl)cc1Cl)C(=O)NNC(=O)c1ccc(O)c(O)c1 (stereo not given)	28.5 ± 5.5
NN1C(=O)/C(=C/c2ccc(O)c(O)c2)SC1=S	38.3 ± 1
Cc1cc(C)nc(/N=C(\N)Nc2ccc(OCCC(C)C)cc2)n1	58.2 ± 6.3
COc1ccc(-c2cc(C(=O)Nc3cc(C)ccc3O)on2)cc1OC	33.8 ± 1.9

Compound	ERSE-FLuc reporter activation
Cc1ccn2cc(-c3ccc(O)c(O)c3)nc2c1	36.4 ± 12
Cc1ccc(O)c(NC(=S)NC(=O)/C=C/c2ccco2)c1	27 ± 5.2
O=C(/C=C/c1ccco1)Nc1ccccn1	27.7 ± 4.8
CN(C)c1ccc(/C=C/C(=O)NC(=O)c2ccccc2OC(=O)c2ccccc2)cc1	26.9 ± 8.8
CCCNc1ccnc(N2CCc3ccccc3C2)n1	25.7 ± 11
Cn1c(-c2cccc(Cl)c2)cnc1NC(=O)c1ccccc1	25.6 ± 3.7
N#CC1=C(N)Oc2c(ccc3ccccc23)C1c1ccccc1 (stereo not given)	27.3 ± 3.3
COc1ccc(/C(C)=N/OC/C(O)=C(\C#N)c2nc3ccccc3[nH]2)cc1OC	31.3 ± 11
O=C(N/N=C/c1cccc2ccccc12)c1ccc2c(c1)OCO2	29.9 ± 4.3
N#C/C(=C(/O)c1cc(-c2ccccc2)nc2ccccc12)c1nc2ccccc2[nH]1	31.1 ± 13
COc1cccc(C(=O)Nc2nc3ccc(C)cc3s2)c1	32.2 ± 7.2
N#Cc1c(NC(=O)c2ccc3c(c2)OCO3)sc2c1CCCC2	28.7 ± 6.8
CN1C(=O)/C(=C\c2ccc(O)c(O)c2)SC1=S	25.2 ± 1.4
Nc1ccc2nc(-c3ccc(Br)cc3)[nH]c2c1	36.7 ± 10
Cc1ccc2nc(NC(=O)c3cccc4ccccc34)sc2c1	43.1 ± 7.8
Cc1nc(-c2coc3c(O)c(O)ccc3c2=O)cs1	25.2 ± 4.1
CN(C)c1ccc(-c2nc3ccc(N)cc3[nH]2)cc1	32.7 ± 4.4
CC(=O)Oc1ccc2cc(NC(=O)c3ccc(C)cc3)c(=O)oc2c1	29.7 ± 6
CC(C)NC(=O)c1cc(-c2ccc(O)cc2)on1	25.8 ± 3
COc1ccc(C2C=C3Oc4ccccc4N=C3NN2)cc1 (stereo not given)	29 ± 3.5
